Test results from PubChem BioAssay AID1211 (NMMLSC, 2008).
The source made the active and inactive calls. The rule behind the calls is not given here.

Molecular target: Estrogen receptor (Homo sapiens) (UniProt P03372)
Test: displacement of fluorescent estrogen from ERalpha – cell-based, Cos7 ERalpha-GFP, flow cytometry, primary screen (AID 1211);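 note: 0% = DMSO vehicle wells and 100% = no E2-Alexa633 signal left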
Conditions: fluorescent ligand competition, at 10 µM, stronger effect = higher value

Sequence of Estrogen receptor (Homo sapiens) (P03372 whole entry, looked up): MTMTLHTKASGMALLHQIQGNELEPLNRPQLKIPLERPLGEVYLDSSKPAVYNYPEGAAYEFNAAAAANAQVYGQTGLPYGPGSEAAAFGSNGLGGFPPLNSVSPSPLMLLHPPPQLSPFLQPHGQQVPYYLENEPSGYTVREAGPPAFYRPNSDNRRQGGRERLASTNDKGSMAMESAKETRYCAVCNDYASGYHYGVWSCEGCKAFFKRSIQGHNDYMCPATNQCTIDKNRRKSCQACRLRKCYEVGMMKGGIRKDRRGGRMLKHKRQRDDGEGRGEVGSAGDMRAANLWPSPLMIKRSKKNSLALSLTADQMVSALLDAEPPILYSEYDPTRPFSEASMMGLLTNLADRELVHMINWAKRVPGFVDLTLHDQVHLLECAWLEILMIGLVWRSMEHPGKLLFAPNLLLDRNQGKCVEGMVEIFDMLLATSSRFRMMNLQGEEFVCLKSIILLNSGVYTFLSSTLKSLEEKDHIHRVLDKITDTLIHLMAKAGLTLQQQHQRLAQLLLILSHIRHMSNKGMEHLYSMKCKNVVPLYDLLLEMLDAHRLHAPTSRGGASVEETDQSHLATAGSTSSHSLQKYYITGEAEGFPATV

How did the inhibition of ligand binding turn out when `CC(=O)c1ccc2c(c1)C1C(Cl)C(Sc3ccccc3[N+](=O)[O-])CC1C(c1ccccc1)N2` (stereo not drawn) was run?
The inhibition of ligand binding was 69% (active).

With `Cc1ccc2c(c1Cl)NC(C(=O)O)C1CC(Sc3ccccc3[N+](=O)[O-])C(Cl)C21` (stereo not drawn) as the compound, how does the inhibition of ligand binding read?
The inhibition of ligand binding was 0% (inactive).

For `C[C@H]1CCC[C@@H](O)CCC/C=C/c2cc(O)cc(O)c2C(=O)O1`, which inhibition of ligand binding is on record?
Its inhibition of ligand binding is 67% (active).

For `COc1ccc2[nH]cc(CCN=C(N)N)c2c1`, which inhibition of ligand binding is on record?
The inhibition of ligand binding was 1% (inactive).

For `NC(=O)c1ccc(N=Nc2c(O)[nH]c(=O)[nH]c2=O)cc1`, which inhibition of ligand binding is on record?
The inhibition of ligand binding was 28% (inactive).

For `O=C(O)c1cccc2c1NC(c1cccc([N+](=O)[O-])c1)C1CC(Sc3ccccc3[N+](=O)[O-])C(Cl)C21` (stereo not drawn), which inhibition of ligand binding is on record?
Its inhibition of ligand binding is 62% (inactive).

`COc1ccc(CC2NCCc3cc(OC)c(OC)cc32)cc1OC` (stereo not drawn) was tested. Which inhibition of ligand binding did it give?
Its inhibition of ligand binding is 7% (inactive).

For `O=C(O)c1ccc2c(c1)C1C(Cl)C(Sc3ccccc3[N+](=O)[O-])CC1C(c1cccc([N+](=O)[O-])c1)N2` (stereo not drawn), which inhibition of ligand binding is on record?
The inhibition of ligand binding was 0% (inactive).

For `O=C1C2CCN(CC2)C1Cc1ccc(O)cc1` (stereo not drawn), which inhibition of ligand binding is on record?
Its inhibition of ligand binding is 0% (inactive).

With `CC1(C)CC(CCNCc2ccc3c(c2)OCO3)(Cc2ccccc2)CCO1` (stereo not drawn) as the compound, how does the inhibition of ligand binding read?
Its inhibition of ligand binding is 0% (inactive).

With `N=c1c[n+](CCc2ccc(O)cc2)[n-]o1` as the compound, how does the inhibition of ligand binding read?
Its inhibition of ligand binding is 7% (inactive).

`CC(=O)c1ccc2c(c1)C1C(Cl)C(Sc3ccccc3[N+](=O)[O-])CC1C(C(=O)O)N2` (stereo not drawn) was tested. Which inhibition of ligand binding did it give?
The inhibition of ligand binding was 0% (inactive).

How did the inhibition of ligand binding turn out when `COc1cc2c(cc1OC)CC(C)(C)NC2` was run?
The inhibition of ligand binding was 3% (inactive).

How did the inhibition of ligand binding turn out when `Cc1ccc(S(=O)(=O)Cc2ccc(C(=O)N3CCC4(CC3)OCCO4)o2)cc1` was run?
Its inhibition of ligand binding is 31% (inactive).

For `COc1ccc(Cn2c(N)c(C(=O)NCc3ccco3)c3nc4ccccc4nc32)cc1`, which inhibition of ligand binding is on record?
Its inhibition of ligand binding is 26% (inactive).

Which inhibition of ligand binding does the source give for `COc1ccc(C2(CN)CCCC2)cc1` here?
The inhibition of ligand binding was 21% (inactive).

With `CCOc1ccccc1N1C(=O)NC(=O)C(CCc2ccncc2)(CCc2ccncc2)C1=O` as the compound, how does the inhibition of ligand binding read?
Its inhibition of ligand binding is 59% (inactive).

How did the inhibition of ligand binding turn out when `COc1ccc(C2(CN)CCCC2)cc1OC` was run?
The inhibition of ligand binding was 2% (inactive).

With `O=C(O)c1cccc2c1NC(C(=O)O)C1CC(Sc3ccccc3[N+](=O)[O-])C(Cl)C21` (stereo not drawn) as the compound, how does the inhibition of ligand binding read?
Its inhibition of ligand binding is 0% (inactive).

`CC(=O)c1ccc2c(c1)C1C(Cl)C(Sc3ccccc3[N+](=O)[O-])CC1C(c1ccccc1[N+](=O)[O-])N2` (stereo not drawn) was tested. Which inhibition of ligand binding did it give?
The inhibition of ligand binding was 79% (active).

For `CCNCC1(c2ccc(OC)c(OC)c2)CCCC1`, which inhibition of ligand binding is on record?
Its inhibition of ligand binding is 17% (inactive).

Same assay, conditions: fluorescent ligand competition, binding inhibition, at 0.1 µM, stronger effect = higher value

How did the inhibition of ligand binding turn out when `C[C@H]1CCC[C@@H](O)CCC/C=C/c2cc(O)cc(O)c2C(=O)O1` was run?
Its inhibition of ligand binding is 74%.

With `NC(=O)c1ccc(N=Nc2c(O)[nH]c(=O)[nH]c2=O)cc1` as the compound, how does the inhibition of ligand binding read?
Its inhibition of ligand binding is 14%.

For `Cc1ccc(S(=O)(=O)Cc2ccc(C(=O)N3CCC4(CC3)OCCO4)o2)cc1`, which inhibition of ligand binding is on record?
Its inhibition of ligand binding is 24%.

With `COc1ccc(Cn2c(N)c(C(=O)NCc3ccco3)c3nc4ccccc4nc32)cc1` as the compound, how does the inhibition of ligand binding read?
The inhibition of ligand binding was 45%.

How did the inhibition of ligand binding turn out when `CCOc1ccccc1N1C(=O)NC(=O)C(CCc2ccncc2)(CCc2ccncc2)C1=O` was run?
Its inhibition of ligand binding is 24%.

With `O=C(O)c1cccc2c1NC(C(=O)O)C1CC(Sc3ccccc3[N+](=O)[O-])C(Cl)C21` (stereo not drawn) as the compound, how does the inhibition of ligand binding read?
Its inhibition of ligand binding is 1%.

With `CC(=O)c1ccc2c(c1)C1C(Cl)C(Sc3ccccc3[N+](=O)[O-])CC1C(c1ccccc1[N+](=O)[O-])N2` (stereo not drawn) as the compound, how does the inhibition of ligand binding read?
The inhibition of ligand binding was 38%.
